# Reference: PubChem BioAssay (EPA / NIEHS)
# Where “and” joins values, the source holds several entries; their conditions need not be identical. Equal values may be shown once. A structure can be active in one record and inactive in another. Calls of active or inactive are those of the source. How the source made its calls: active means hit-call score of the fitted dose curve at least 0.9, where 1 is the maximum; inactive means score below 0.9.
# How the values were obtained:
# [1] = read-out: Interleukin-8 (IL8), CXCL8 (gene 3576); assay: BSK_3C_IL8: BioMAP Diversity Plus: 3C Assay for Interleukin-8 (IL8) Biomarker Activity (AID 2283020); conditions: primary human endothelial cells (HUVEC); actives raise or lower the signal
# Method in brief: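 Human vascular endothelial cells (umbilical vein) in the 3C system; IL-8 level detected by ELISA at 24 h post-dose, with DMSO as baseline.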
# [2] = read-out: Monokine induced gamma interferon (MIG), CXCL9 (gene 4283); assay: BSK_3C_MIG: BioMAP Diversity Plus: 3C Assay for Monokine induced gamma interferon (MIG) Biomarker Activity (AID 2283021); conditions: primary human endothelial cells (HUVEC); actives raise or lower the signal;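 on AC50: MIG protein level measured by immunoassay in the treated endothelial cultures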
# Method in brief: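 After 24 h of treatment, human umbilical vein endothelial cultures (3C system) had their MIG biomarker level determined by ELISA, with DMSO serving as negative control.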
# [3] = BSK_3C_SRB: Viability Assessment in the BioMAP Diversity Plus: 3C Assay (AID 2283023); conditions: primary human endothelial cells (HUVEC);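 further: fitted both ways against DMSO so a hit may be signal rise or drop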
# Method in brief: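 Absorbance at 560 nm of sulforhodamine B-stained (0.1%) total protein served as a cytotoxicity readout in human umbilical vein endothelial cells, 24 h after chemical treatment. Signal was fitted bidirectionally relative to DMSO.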
# [4] = read-out: Matrix Metallopeptidase 1 (MMP1), MMP1 (gene 4312); assay: BSK_BE3C_MMP1: BioMAP Diversity Plus: BE3C Assay for Matrix Metallopeptidase 1 (MMP1) Biomarker Activity (AID 2283024); conditions: primary human bronchial epithelial cells; actives raise or lower the signal
# Method in brief: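 Dose cells, wait 24 h, run MMP1 ELISA; cells are human bronchial epithelial primaries. Both increases and decreases relative to DMSO counted.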
# [5] = read-out: Pselectin, SELP (gene 6403); assay: BSK_4H_Pselectin: BioMAP Diversity Plus: 4H Assay for Pselectin Biomarker Activity (AID 2283026); conditions: primary human endothelial cells (HUVEC); actives raise or lower the signal
# Method in brief: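 Human vascular endothelium from umbilical vein; P-selectin measured by ELISA at 24 h post-dose, with cytotoxicity checked by sulforhodamine B total-protein staining in parallel cultures (0.1% SRB after 10% TCA fixation, read at 560 nm).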
# [6] = BSK_4H_SRB: Viability Assessment in the BioMAP Diversity Plus: 4H Assay (AID 2283027); conditions: primary human endothelial cells (HUVEC);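 further: cells exposed to compound for 24 h before staining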;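 on AC50: curves fitted both ways versus DMSO so AC50 may be loss or gain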
# Method in brief: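 Human umbilical vein endothelial cells, 24 h after chemical dosing; total protein measured by 0.1% sulforhodamine B staining after 10% TCA fixation, read at 560 nm. Bidirectional fitting against DMSO.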
# [7] = BSK_BE3C_SRB: Viability Assessment in the BioMAP Diversity Plus: BE3C Assay (AID 2283028); conditions: primary human bronchial epithelial cells;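 on AC50: fitted both ways so AC50 may mark signal gain or loss versus DMSO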
# Method in brief: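 Cells (human bronchial epithelial, primary) are treated with chemicals, and after 24 h the parallel cultures are fixed in 10% TCA. These are then stained with 0.1% SRB and read at 560 nm. Gain or loss of signal is fitted relative to DMSO.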
# [8] = read-out: Thrombomodulin, THBD (gene 7056); assay: BSK_3C_Thrombomodulin: BioMAP Diversity Plus: 3C Assay for Thrombomodulin Biomarker Activity (AID 2283029); conditions: primary human endothelial cells (HUVEC); actives raise or lower the signal
# Method in brief: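 Thrombomodulin ELISA, human primary HUVEC, 24 h post-dose; data fitted in both directions relative to DMSO.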
# [9] = BSK_3C_Vis: BioMAP Diversity Plus: 3C Assay for Morphology Visualization (AID 2283025); conditions: primary human endothelial cells (HUVEC);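 further: fitted both ways so gain or loss versus DMSO counts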;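 on AC50: light microscopy image of cell morphology used as background control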
# Method in brief: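 Endothelial cells from human umbilical vein were treated with test chemicals for 24 h and inspected by light microscopy for changes in cell conformation.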
smiles,measurement,setting,value
OCC(F)(F)C(F)(F)C(F)(F)F,outcome,[1],inactive
same,outcome,[2],inactive
same,outcome,[3],inactive
same,outcome,[4],inactive
same,outcome,[5],inactive
same,outcome,[6],inactive
same,outcome,[7],inactive
same,outcome,[8],inactive
C#C[C@]1(O)CC[C@H]2[C@@H]3CCc4cc(OC)ccc4[C@H]3CC[C@@]21C,AC50,[1],3.97 µM (active)
same,outcome,[2],inactive
same,outcome,[4],inactive
same,AC50,[9],37.5 µM (active)
same,outcome,[5],inactive
same,outcome,[6],inactive
same,outcome,[7],inactive
same,outcome,[8],inactive
C=CC(F)(F)C(F)(F)C(F)(F)C(F)(F)C(F)(F)C(F)(F)C(F)(F)C(F)(F)F,outcome,[1],inactive
same,outcome,[2],inactive
same,outcome,[4],inactive
same,outcome,[5],inactive
same,outcome,[6],inactive
same,outcome,[7],inactive
same,outcome,[8],inactive
CCCCCCCCC(F)(F)C(F)(F)C(F)(F)C(F)(F)C(F)(F)C(F)(F)F,outcome,[1],inactive
same,outcome,[2],inactive
same,outcome,[4],inactive
same,outcome,[5],inactive
same,outcome,[6],inactive
same,outcome,[7],inactive
same,outcome,[8],inactive
CCCCCCOC(=O)c1ccccc1O,AC50,[1],41.7 µM (active) and 44.8 µM (active)
same,AC50,[2],41.2 µM (active) and 40.8 µM (active)
same,outcome,[4],inactive
same,AC50,[5],40.7 µM (active) and 41.9 µM (active)
same,AC50,[6],44.2 µM (active) and 42.6 µM (active)
same,outcome,[7],inactive
same,outcome,[8],inactive
OCCCC(F)(F)C(F)(F)C(F)(F)C(F)(F)C(F)(F)C(F)(F)C(F)(F)F,AC50,[1],44.9 µM (active) and 47.6 µM (active)
same,AC50,[2],49.2 µM (active) and 43.7 µM (active)
same,AC50,[3],32.6 µM (active) and 45.2 µM (active)
same,AC50,[4],49.7 µM (active) and 48.3 µM (active)
same,AC50,[5],41.8 µM (active)
same,outcome,[5],inactive
same,AC50,[6],49.4 µM (active) and 48.3 µM (active)
same,AC50,[7],49.1 µM (active) and 52.5 µM (active)
same,outcome,[8],inactive
Cc1ccc(S(=O)(=O)OCC(F)(F)C(F)(F)C(F)(F)C(F)(F)C(F)(F)C(F)F)cc1,outcome,[1],inactive
same,outcome,[2],inactive
same,AC50,[4],18.2 µM (active)
same,outcome,[4],inactive
same,outcome,[5],inactive
same,outcome,[6],inactive
same,outcome,[7],inactive
same,outcome,[8],inactive
O=C(O)C(F)(F)C(F)(F)C(F)F,outcome,[1],inactive
same,outcome,[2],inactive
same,outcome,[4],inactive
same,outcome,[5],inactive
same,outcome,[6],inactive
same,outcome,[7],inactive
same,outcome,[8],inactive
O=C(O)C(F)(F)C(F)(F)C(F)(F)C(F)(F)C(F)(F)C(F)(F)C(F)(F)C(F)(F)C(F)(F)C(F)(F)C(F)(F)C(F)(F)F,AC50,[1],23.6 µM (active) and 8.82 µM (active)
same,outcome,[2],inactive
same,outcome,[4],inactive
same,outcome,[5],inactive
same,AC50,[6],21.7 µM (active) and 18 µM (active)
same,outcome,[7],inactive
same,AC50,[8],0.928 µM (active)
same,outcome,[8],inactive
O=C(O)C(F)(OC(F)(F)C(F)(OC(F)(F)C(F)(OC(F)(F)C(F)(F)C(F)(F)F)C(F)(F)F)C(F)(F)F)C(F)(F)F (configuration not stated),outcome,[1],inactive
same,outcome,[2],inactive
same,outcome,[4],inactive
same,outcome,[5],inactive
same,outcome,[6],inactive
same,outcome,[7],inactive
same,outcome,[8],inactive
OCC(F)(F)C(F)(F)C(F)(F)C(F)F,outcome,[1],inactive
same,outcome,[2],inactive
same,outcome,[4],inactive
same,outcome,[5],inactive
same,outcome,[6],inactive
same,outcome,[7],inactive
same,outcome,[8],inactive
FC(F)(F)C(F)(F)C(F)(F)C(F)(F)CCI,outcome,[1],inactive
same,outcome,[2],inactive
same,AC50,[4],30 µM (active)
same,outcome,[4],inactive
same,outcome,[5],inactive
same,outcome,[6],inactive
same,outcome,[7],inactive
same,outcome,[8],inactive
C=CC/C=C/C/C=C/C/C=C/C,outcome,[1],inactive
same,outcome,[2],inactive
same,outcome,[4],inactive
same,outcome,[9],inactive
same,outcome,[5],inactive
same,outcome,[6],inactive
same,outcome,[7],inactive
same,outcome,[8],inactive
N=C(N)C(F)(F)C(F)(F)C(F)(F)C(F)(F)C(F)(F)C(F)(F)C(F)(F)F,outcome,[1],inactive
same,outcome,[2],inactive
same,AC50,[4],19.4 µM (active)
same,outcome,[4],inactive
same,outcome,[5],inactive
same,AC50,[6],48.5 µM (active)
same,outcome,[6],inactive
same,outcome,[7],inactive
same,outcome,[8],inactive
O=C(O)C(F)(F)C(F)(F)C(F)(F)F,outcome,[1],inactive
same,outcome,[2],inactive
same,outcome,[4],inactive
same,outcome,[5],inactive
same,outcome,[6],inactive
same,outcome,[7],inactive
same,outcome,[8],inactive
COC(=O)CCC(F)(F)C(F)(F)C(F)(F)C(F)(F)F,outcome,[1],inactive
same,outcome,[2],inactive
same,outcome,[4],inactive
same,outcome,[5],inactive
same,outcome,[6],inactive
same,outcome,[7],inactive
same,outcome,[8],inactive
